Experiment [1] can be described thus: qHTS assay to identify small molecule agonists of the hypoxia (HIF-1) signaling pathway - cell viability counter screen (AID 1224844; calls by dose curve; note: nearly all actives have a fitted effect of over 50% in size). The note with it: HRE-bla ME-180 viability, CellTiter-Glo luminescence, 17 h; series mostly up to 76.8 µM. A digest of the protocol:
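Cells (HRE-bla ME-180, 2,000 per well) sat 5 hrs at 37C, got compound for 17 hrs, were read for CCF4-AM FRET, and were finally lysed with CellTiter-Glo for a 30 min room-temperature luminescence read.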

Experiment [2] can be described thus: qHTS assay to identify small molecule agonists of H2AX (AID 1224845; active = well fitted activation curve with a large enough effect in the signal ratio in the repeat runs, not every such curve was filed as active; the % refers to the signal ratio). Conditions: CHO-K1 phospho-H2AX Ser139 HTRF, 3 h; series mostly up to 154 µM. A digest of the protocol: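 Wild-type CHO-K1 cells plated overnight, then exposed 3 hr at 37C to compounds at 15 concentrations (0.76% DMSO). Lysed, then HTRF anti-pH2AX(S139)-cryptate/anti-H2AX-d2 detection after 24 hr at room temperature; emissions 665 and 620 nm.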

A short description of experiment [3]: qHTS assay to identify small molecule agonists of the hypoxia (HIF-1) signaling pathway (AID 1224846; active = well fitted activation curve with a large enough effect in the signal ratio in the repeat runs, not every such curve was filed as active; the % refers to the signal ratio). Conditions: HRE-bla ME-180 cells, beta-lactamase ratio, 17 h; series mostly up to 76.8 µM. A digest of the protocol:
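A low-serum medium (0.5% dialyzed FBS) holding 2,000 HRE-bla ME-180 cells per well is preincubated for 5 hrs, dosed with compounds by pintool, and kept a further 17 hrs at 37C, 5% CO2 before CCF4-AM FRET detection of beta-lactamase.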

The nature of experiment [4]: qHTS assay to identify small molecule antagonists of the estrogen related receptor (ERR) signaling pathway from Tox21 library (AID 1224848). Note: nearly all actives have a fitted effect of over 50% in size. Note: potency is the fitted concentration of half-maximal effect. Conditions: ERR reporter cell line, luciferase antagonist mode, 18 h; series mostly up to 92.4 µM. A digest of the protocol:
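Screening used an ERR reporter line supplied by NTP, exposed for 18 h at 37 C to library compounds delivered in DMSO. Signal was luciferase luminescence developed with ONE-Glo at room temperature for 30 min.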

A short description of experiment [5]: qHTS RealTime-Glo MT Cell Viability Assay in HepG2 cells - 24 hour (AID 1224867). Note: nearly all actives have a fitted effect of over 50% in size. The note with it: RealTime-Glo luminescence; series mostly up to 76.8 µM. The procedure, abridged:
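qHTS, HepG2, 600 cells/well, RealTime-Glo (NanoLuc + prosubstrate) added with cells; 5 h preincubation; DMSO compound addition; 37 C; luminescence at 0/8/16/24/32/40 h.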

Experiment [6] in a line: A CellTox Green Cytotoxicity Assay to monitor cytotoxicity in HEK293 cells - 0 hour (AID 1224869). Note: nearly all actives have a fitted effect of over 50% in size. The note with it: CellTox Green fluorescence; series mostly up to 76.8 µM. The procedure, abridged:
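Fluorescence intensity, read at 0, 8, 16, 24, 32 and 40 h of compound treatment, reflected dye binding to DNA of dead HEK293 cells; compounds (23 nL, DMSO) were added 5 h after plating cells with reagent.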

The nature of experiment [7]: qHTS RealTime-Glo MT Cell Viability Assay in HepG2 cells - 40 hour (AID 1224870). Note: nearly all actives have a fitted effect of over 50% in size. The note with it: RealTime-Glo luminescence; series mostly up to 76.8 µM. A digest of the protocol: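 HepG2 cells mixed with RealTime-Glo MT reagents (NanoLuc plus cell-permeant prosubstrate) were seeded at 600 cells/well, incubated 5 h at 37 C/5% CO2, then pinned with compounds in DMSO; nonlytic luminescence tracked viability during 40 h treatment.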

A short description of experiment [8]: qHTS RealTime-Glo MT Cell Viability Assay in HEK293 cells - 32 hour (AID 1224868). Conditions: RealTime-Glo luminescence; series mostly up to 76.8 µM. The procedure, abridged: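 Assay medium contained NanoLuc luciferase plus cell-permeant prosubstrate, added with HEK293 cells at 600 cells/well. After 5 h at 37 C/5% CO2 compounds were added; plates stayed at 37 C for 40 h with serial luminescence reads.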

Experiment [9] is described as follows: qHTS assay to identify small molecule agonists of the estrogen related receptor (ERR) signaling pathway from Tox21 library (AID 1224849; calls by dose curve; note: nearly all actives have a fitted effect of over 15% in size). The note with it: ERR reporter cell line, ONE-Glo luciferase, 18 h; at 92.4 µM (top of the series) unless noted. The procedure, abridged: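 Screening used an NTP-provided ERR luciferase cell line. Compounds in DMSO were added 6 h after seeding and left 18 h at 37 C before a 30 min ONE-Glo step and luminescence reading.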

A number with no mark means an inactive call. Results filed as inconclusive are left out. Active and inactive are the calls of the source. Unless noted, calls come from the whole dose curve; as a rule, active = well fitted curve in the direction sought with a large enough effect in the repeat runs; inconclusive = weak or mixed curves; inactive = no such curve, though single readings can be large; an effect the other way counts as inactive or inconclusive.
% is set by controls: 0 for no effect and ±100 for the full control effect.

Consider `COc1ccc(C(=O)N2CCN(CC(=O)N3CCOCC3)CC2)cc1`, for which the Potency entry in [1], in experiment [2], in experiment [3], in experiment [4], in experiment [5] and in experiment [6] was “inactive” in each case. Further, the Potency result in experiment [7] was “inactive”.

`O=C1CCCCCCCCCCCC(=O)OCCO1`: the Potency result in [1], in experiment [2], in [3], in [4], in experiment [5] and in experiment [8] was “inactive” each time. The Potency result in [6] and in experiment [7] was “inactive” each time.

As for `O=C(O)C1(C(=O)Nc2ccc(Cl)cc2Cl)CC1`, the Potency entry in experiment [1], in experiment [2], in [3], in [5], in [8] and in experiment [6] was “inactive” in each case. Besides, in experiment [7], the Potency entry is “inactive”.

With `CCOC(=O)Cc1cccc2ccccc12`, the Potency entry in [1], in [2], in [3], in experiment [4], in experiment [5] and in experiment [8] was “inactive” throughout. Further, the Potency result in [6] and in experiment [7] was “inactive” in each case. In experiment [9], the activity change, positive = activation is -0.505%.

Turning to `COc1cc2nc(N(C)CCCNC(=O)C3CCCO3)nc(N)c2cc1OC` (stereo unspecified), the Potency result in experiment [1], in [2], in experiment [3], in [5], in experiment [6] and in [7] was “inactive” in each case. Also, in experiment [4], the Potency was 9.44 µM (active). Moreover, in experiment [9], the activity change, positive = activation is -34.3% [at 42.5 µM].

Consider `Cc1nn(C)c(Oc2ccccc2)c1/C=N/OCc1ccc(C(=O)OC(C)(C)C)cc1`, for which the Potency result in [1], in [2], in [3] and in [7] was “inactive” throughout. For the same molecule, the Potency in [4] was 0.0049 µM (active).

On to `Cc1c(N)cccc1[N+](=O)[O-]`, for which the Potency result in experiment [1], in experiment [2], in experiment [3], in experiment [4], in experiment [5] and in [8] was “inactive” each time. For the same molecule, the Potency entry in experiment [6] and in experiment [7] was “inactive” in each case. Further, the activity change, positive = activation in experiment [9] was -14.7%.

Turning to `O=C1OC(CN2CCOCC2)CN1/N=C/c1ccc([N+](=O)[O-])o1` (stereo unspecified), the Potency result in experiment [1], in experiment [2], in [3], in experiment [5], in [8] and in [6] was “inactive” each time. The Potency entry in experiment [7] was “inactive”.

On to `O=C1OC(=O)C2C3C=CC(C3)C12` (stereo unspecified), for which the Potency entry in experiment [1], in [2], in experiment [3], in experiment [5], in experiment [8] and in experiment [6] was “inactive” each time. In experiment [7], the Potency entry is “inactive”.

`CCOC(=O)C(F)(F)F`: the Potency result in experiment [1], in experiment [2], in experiment [3], in experiment [5], in experiment [8] and in experiment [6] was “inactive” in each case. Besides, the Potency result in experiment [7] is “inactive”.

In the case of `C/C=C/C(=O)CC`, the activity change, negative = cytotoxicity in [1] was -6.33% [at 15.8 µM]; in [5] it was 0.602% [at 15.8 µM]. For the same molecule, the activation (H2AX phosphorylation) in experiment [2] was -0.233% [at 31.6 µM]. Further, the activation in [3] is -0.782% [at 15.8 µM]. Further, the figures for the activity change, negative = cytotoxic in [8] and in experiment [7] were 1.19% [at 15.8 µM] and 1.82% [at 15.8 µM], respectively. Besides, the cytotoxicity in experiment [6] is 1.29% [at 15.8 µM].

`ClCCOCCOCCCl`: the Potency result in [1], in experiment [2], in experiment [3], in experiment [4], in [5] and in [8] was “inactive” each time. Further, the Potency entry in [6] and in [7] was “inactive” throughout.

Consider `O=C1CCC(=O)O1`, for which the Potency result in experiment [1], in experiment [2], in [3], in experiment [4], in experiment [5] and in experiment [8] was “inactive” each time. Also, the Potency result in experiment [6] and in experiment [7] was “inactive” in each case. For the same molecule, the activity change, positive = activation in experiment [9] was 5.7%.

Turning to `Nc1cccc(S(=O)(=O)c2cccc(N)c2)c1`, the Potency entry in [1], in experiment [2], in experiment [3], in experiment [4], in experiment [5] and in [6] was “inactive” each time. For the same molecule, the Potency entry in experiment [7] is “inactive”. In experiment [9], the activity change, positive = activation is 0.747%.
